Consider nine molecules from PubChem BioAssay AID1002 (National Center for Advancing Translational Sciences (NCATS), 2008).

Active and inactive are the calls of the source.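 The calls were made as follows: active = compound given an inhibitor call from its dose-response curve against AmpC beta-lactamase with detergent added; inactive = the rest.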

Sequence of Beta-lactamase (Escherichia coli (strain K12)) (P00811 whole entry, looked up): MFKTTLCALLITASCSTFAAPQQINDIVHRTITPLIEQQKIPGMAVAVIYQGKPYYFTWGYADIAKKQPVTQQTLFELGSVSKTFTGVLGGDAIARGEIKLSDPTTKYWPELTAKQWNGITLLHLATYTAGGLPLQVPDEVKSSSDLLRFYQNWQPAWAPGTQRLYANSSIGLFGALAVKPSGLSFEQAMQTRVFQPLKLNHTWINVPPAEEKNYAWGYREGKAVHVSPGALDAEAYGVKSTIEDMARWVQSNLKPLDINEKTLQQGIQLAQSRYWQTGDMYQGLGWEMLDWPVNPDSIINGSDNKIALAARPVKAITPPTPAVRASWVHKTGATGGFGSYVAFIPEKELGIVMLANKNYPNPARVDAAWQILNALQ

The target in this assay is Beta-lactamase (Escherichia coli (strain K12)) (UniProt P00811). The assay is described as follows: Confirmation Concentration-Response Assay for Inhibitors of AmpC Beta-Lactamase (assay with detergent). The settings on record: purified AmpC, nitrocefin absorbance 480 nm, 0.01% Triton. On the procedure:
NIH Molecular Libraries Screening Centers Network [MLSCN] NIH Chemical Genomics Center [NCGC] MLSCN Grant: MH079825-01 Assay Provider: Shoichet, Brian K. This aggregation profiling approach exploits the sensitivity of aggregate formation to detergent. Inhibition of b-lactamase is measured in the presence and absence of 0.01% Triton X-100 (Feng 2007). This particular assay is a confirmation of previous qHTS (Inglese, 2006), Pubchem AID 584, assay with presence of 0.01% Triton X-100. For a related assay without detergent, see AID 585. Compounds that inhibit only in the absence of detergent are considered likely promiscuous aggregators. In this confirmation assay, AmpC activity was measured by following the absorbance at 480 nm. Nitrocefin is a chromogenic substrate: while nitrocefin is yellow (lmax 390 nm), the product of its hydrolysis is red (lmax 486 nm, 17,000 M-1). AmpC beta-lactamase was provided by Prof Brian Shoichet's lab, UCSF.
Buffer: 1. 20 mM phosphate buffer, pH 7.0, 0.01 % Triton X-100 2. Reagents/Controls. 3. Buffer in row 32 as negative control (no enzyme). 4. 3 nM AmpC final concentration in rows 1-31. Assay Steps: Six uL of reagents were dispensed to 1536-well Greiner black clear bottom plates. Compounds (23 nL) were transferred via Kalypsys PinTool. The plates were incubated for 15 min at room temperature, and then 2 uL of 800 uM solution of nitrocefin was added to start the reaction. The plates were immediately transferred to and read every 20 seconds for 3 minutes on ViewLux (Perkin-Elmer) High-throughput CCD imager using 480 nm absorbance protocol.
For `COC(=O)CS(=O)(=O)c1nnc([C@H](Cc2ccccc2)NC(=O)OC(C)(C)C)o1`, the Potency is 9.4 µM (active).
With `CC(C)(C)OC(=O)NCCc1nnc(S(=O)(=O)Cc2ccc(Cl)cc2Cl)o1`, the Potency was 0.066 µM (active).
In the case of `CC(C)[C@H](NC(=O)OC(C)(C)C)c1nnc(S(=O)(=O)Cc2c(F)cccc2Cl)o1` it was 1.8 µM (active).
With `CC(C)C[C@H](N)c1nnc(S(=O)(=O)Cc2cccc(F)c2)o1`, the Potency was 8.6 µM (active).
As for `CCC(C)[C@@H](NC(=O)OC(C)(C)C)c1nnc(S(=O)(=O)Cc2cccc(C)c2)o1` (some centres undefined), the Potency was 10 µM (active).
As for `CC(C)(C)OC(=O)N[C@@H](Cc1ccccc1)c1nnc(S(=O)(=O)Cc2cccc(F)c2)o1`, the Potency is 15 µM (active).
As for `Cc1ccccc1CS(=O)(=O)c1nnc([C@H](CC(C)C)NC(=O)OC(C)(C)C)o1`, the Potency was 11 µM (active).
The figure for `CC(C)(C)OC(=O)N[C@@H](Cc1ccccc1)c1nnc(S(=O)(=O)Cc2ccccc2)o1` is 16 µM (active); for `CC[C@@H](C)[C@H](NC(=O)OC(C)(C)C)c1nnc(S(=O)(=O)Cc2cc(C)ccc2C)o1` it is 10 µM (active).
